Screening results as filed in PubChem BioAssay.
The full list was thinned out, with hits kept by preference.
Dicer processing – blocks human Dicer maturation of pre-miR-21; Q9UPY3; AID 1347074; cat-ELCCA pre-miR-21 Dicer processing, chemiluminescence; stronger effect = higher value; hit rate 6% among 47,000; z-score at 25 µM; in the data active = z-score above about 3, passing the limit was not always enough;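 also: higher signal means more uncleaved substrate so more Dicer inhibition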
Target sequence (Q9UPY3 whole entry, looked up): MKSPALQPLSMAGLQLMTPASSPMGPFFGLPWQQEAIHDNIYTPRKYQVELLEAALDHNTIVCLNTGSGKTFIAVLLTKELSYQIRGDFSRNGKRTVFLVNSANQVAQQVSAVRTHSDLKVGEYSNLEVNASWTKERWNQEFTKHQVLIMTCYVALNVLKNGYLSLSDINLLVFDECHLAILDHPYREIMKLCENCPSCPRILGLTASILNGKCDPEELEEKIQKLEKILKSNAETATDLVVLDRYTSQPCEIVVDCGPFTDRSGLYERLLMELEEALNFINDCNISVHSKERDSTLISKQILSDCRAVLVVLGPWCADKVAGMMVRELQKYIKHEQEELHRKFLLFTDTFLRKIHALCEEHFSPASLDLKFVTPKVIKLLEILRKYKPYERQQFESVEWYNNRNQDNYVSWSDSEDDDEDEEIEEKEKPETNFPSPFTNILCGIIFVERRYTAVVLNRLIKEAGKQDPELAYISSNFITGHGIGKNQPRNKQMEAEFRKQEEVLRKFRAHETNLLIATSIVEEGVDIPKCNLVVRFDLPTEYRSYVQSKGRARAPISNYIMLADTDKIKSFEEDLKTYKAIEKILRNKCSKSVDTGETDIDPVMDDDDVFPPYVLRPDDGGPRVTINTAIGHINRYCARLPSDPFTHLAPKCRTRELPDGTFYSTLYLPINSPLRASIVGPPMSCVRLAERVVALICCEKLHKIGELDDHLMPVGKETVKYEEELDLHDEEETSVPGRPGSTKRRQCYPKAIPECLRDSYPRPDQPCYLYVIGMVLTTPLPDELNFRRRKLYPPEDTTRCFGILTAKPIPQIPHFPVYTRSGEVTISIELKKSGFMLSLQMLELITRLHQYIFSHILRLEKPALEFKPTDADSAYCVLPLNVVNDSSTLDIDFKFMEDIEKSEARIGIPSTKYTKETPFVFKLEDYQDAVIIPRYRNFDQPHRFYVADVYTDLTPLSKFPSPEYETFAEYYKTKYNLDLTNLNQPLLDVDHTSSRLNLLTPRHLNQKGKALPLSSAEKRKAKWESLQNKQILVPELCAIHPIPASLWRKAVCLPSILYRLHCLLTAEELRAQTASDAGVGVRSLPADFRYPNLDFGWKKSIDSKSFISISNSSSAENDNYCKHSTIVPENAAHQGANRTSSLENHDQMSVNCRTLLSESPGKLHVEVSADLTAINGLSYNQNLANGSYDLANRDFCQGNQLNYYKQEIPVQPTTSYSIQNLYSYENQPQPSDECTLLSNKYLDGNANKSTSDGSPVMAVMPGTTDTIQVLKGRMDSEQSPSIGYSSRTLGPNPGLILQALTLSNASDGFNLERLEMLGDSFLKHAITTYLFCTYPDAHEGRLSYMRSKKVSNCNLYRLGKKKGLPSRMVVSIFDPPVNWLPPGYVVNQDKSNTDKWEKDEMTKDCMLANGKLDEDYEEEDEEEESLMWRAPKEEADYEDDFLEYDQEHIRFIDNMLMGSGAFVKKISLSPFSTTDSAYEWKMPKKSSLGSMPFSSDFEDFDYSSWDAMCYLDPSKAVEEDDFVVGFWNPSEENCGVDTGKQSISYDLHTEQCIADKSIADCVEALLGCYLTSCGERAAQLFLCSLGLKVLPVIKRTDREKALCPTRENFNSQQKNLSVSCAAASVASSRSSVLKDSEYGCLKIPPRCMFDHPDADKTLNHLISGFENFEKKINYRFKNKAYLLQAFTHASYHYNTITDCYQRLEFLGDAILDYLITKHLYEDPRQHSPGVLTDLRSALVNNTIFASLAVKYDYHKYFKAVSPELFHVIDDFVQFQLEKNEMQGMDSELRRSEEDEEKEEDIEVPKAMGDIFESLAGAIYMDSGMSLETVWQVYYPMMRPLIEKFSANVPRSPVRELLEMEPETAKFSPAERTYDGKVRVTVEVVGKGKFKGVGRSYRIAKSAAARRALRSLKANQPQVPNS
A number is an active result; 0 = inactive.

SMILES	Dicer processing
O=C(OCc1ccccn1)c1ccc(COc2ccc3ccccc3c2)o1	3
COc1ccc(-c2noc(CSc3nc(N)c(-c4ccccc4)c(=O)[nH]3)n2)cc1	3.9
CCN1C(=O)C2(/C(=C(/O)c3ccc(F)cc3)C(=O)C(=O)N2CCCN2CCOCC2)c2ccccc21 (configuration not stated)	0
CCOC(=O)CC1=Nn2c(nnc2-c2ccc(C)cc2)SC1	0
CN1CCN(Cc2c(O)ccc3c(=O)c(-c4ccccc4)coc23)CC1	0
CC(C)(C)c1ccc(OCc2nnc(N)s2)cc1	4.04
Cc1ccc(/C=C/c2nn3c(-c4ccco4)nnc3s2)cc1C	0
COc1ccc(-c2nc3c([nH]2)c(=O)n(C)c(=O)n3C)c(OC)c1	0
Cc1ccc(Cc2c(C)[nH]c3[nH]n(-c4ccccc4)c(=O)c3c2=O)cc1	0
CC(C)CNC(=O)C1CC(c2ccccc2)=NO1 (configuration not stated)	3.61
COc1cccc(C(=O)CC2(O)C(=O)N(CCc3ccccc3)c3ccc(Br)cc32)c1 (configuration not stated)	0
CCOC(=O)c1cc2c(NC(=O)c3ccc(Cl)cc3)c(C(=O)OCC)sc2nc1C(F)(F)F	0
Cc1csc(NC(=O)Nc2ccc(C(F)(F)F)cc2)c1	0
O=c1oc2ccccc2n1Cc1ccc(Cl)cc1	0
Cc1cc(C)c(S(=O)(=O)Oc2ccc(C3SCCS3)cc2)c(C)c1	0
Nc1ccc(SC(C[N+](=O)[O-])c2ccc(F)cc2)cc1 (configuration not stated)	0
O=S(=O)(c1ccc2ccccc2c1)N1CCN(Cc2cc(Br)ccc2O)CC1	4.1
CCCCc1c(O)nc2sc3ccccc3n2c1=O	0
O=C(c1ccccc1)c1cccc2c1NCC2	0
CCOC(=O)Oc1cc2oc(=O)sc2cc1Cl	0
O=C(Nc1ccc(Br)cn1)c1sc2ccccc2c1Cl	0
c1coc(CNc2nc3ccccc3n2CCN2CCOCC2)c1	5.1
NC(=S)Nc1ccccc1N1CCOCC1	0
O=C(Nc1ccc(F)cc1F)c1cc(Cl)c(-n2cccc2)c(Cl)c1	0
CC(C)NC(=S)N1CCCN2C(=O)c3ccccc3C21 (configuration not stated)	0
SMILES	Dicer processing
Cc1nn(C(=O)CNS(=O)(=O)c2ccc(Cl)cc2)c(C)c1Sc1ccc(Cl)cc1	0
CC(C)(C)SC(=S)SCC(=O)c1ccc(Cl)cc1	0
O=c1c2cnn(-c3ccccc3)c2nc(-c2ccco2)n1-c1ccccc1	0
CC(O)CN1C(=O)c2cccc3cccc(c23)C1=O (configuration not stated)	3.25
C(=N/Nc1nc2ccccc2nc1/C=C/c1cccs1)/c1ccccc1	0
COc1cc(-c2ccc(=O)[nH]n2)ccc1OC(F)F	0
CN1CCN(S(=O)(=O)c2cccc3ccccc23)CC1	0
CC12C=CC(O1)C1C(=O)N(c3ccc(C(=O)O)cc3)C(=O)C12 (configuration not stated)	0
CCOc1ccc(NC(=O)c2c(N)sc3c2CCC(C(C)(C)C)C3)cc1 (configuration not stated)	0
O=S(=O)(c1ccc(Br)cc1)N1CCN(C/C=C/c2ccccc2)CC1	0
O=C(COc1ccccc1O)NCc1ccccc1Cl	0
COc1cccc(C2=NN3C(C2)c2cc(Br)ccc2OC3c2ccncc2)c1 (configuration not stated)	6.71
CC1CCN(C(=O)CCCC(=O)O)CC1	0
O=C(c1ccncc1)N(c1ccc2oc(=O)sc2c1)S(=O)(=O)c1ccc(Br)cc1	0
Cc1cc2cc(N(C(=O)c3ccncc3)S(=O)(=O)c3cc(C)c(C)cc3C)ccc2o1	0
Oc1ccc(Cl)cc1C(c1c[nH]c2ccccc12)c1c[nH]c2ccccc12	4.3
O=C1N(CCOc2ccc(Cl)cc2)c2ccccc2C1(O)c1c[nH]c2ccccc12 (configuration not stated)	0
CCOc1ccccc1Oc1c(C)oc2cc(O)ccc2c1=O	0
Cc1ccc2c(c1)C(=O)C(=O)N2CCOc1ccc(C(C)(C)C)cc1	0
Oc1ccccc1C1=NN2C(C1)c1ccccc1OC2c1cccnc1 (configuration not stated)	12.3
Cc1cc2n(n1)C(c1ccc(O)cc1)Nc1ccccc1-2 (configuration not stated)	0
COc1ccc(CC/C(C)=C2/C(=O)Nc3ccccc32)cc1	0
N#C/C(=N\Nc1ccc(F)cc1)C(=O)NCC1CCCO1 (configuration not stated)	3.8
Cc1ccc(CSC2=NCCCN2)cc1	0
O=C1CCC(=O)N1CNc1ccccn1	3.4
SMILES	Dicer processing
COc1ccc(-c2cc(C(F)(F)F)n3nc(C(N)=O)c(Br)c3n2)cc1	0
O=C(CSC(=S)NNc1ccccc1)c1ccc(Cl)cc1	3.1
O=c1nc(-c2ccc(Cl)cc2)nc(-c2ccc(Cl)cc2)[nH]1	0
COCCOC(=O)C1=C(C)NC2=C(C(=O)CC(C)(C)C2)C1c1cc(OC)ccc1OC (configuration not stated)	0
COc1ccc(NC(=O)CC2C(=O)Nc3c2c(=O)n(C)c(=O)n3C)cc1 (configuration not stated)	0
Oc1ccc2ncccc2c1C(Nc1ccccn1)c1ccccc1F (configuration not stated)	0
Cn1ccnc1SCC(=O)Nc1ccc(C(C)(C)C)cc1	0
O=[N+]([O-])/C=C/c1cccc(Oc2ccccc2)c1	0
Cc1ccc(OCCn2c(SCCO)nc3ccccc32)cc1	0
Cc1ccc2nc(C)nc(-c3ccccc3)c2c1	0
COC(=O)/C(C#N)=C\C=C\c1ccccc1	0
CCOC(=O)CCC(=O)Nc1sc2c(c1C(=O)OCC)CCCC2	0
CCn1c(NCc2cc(Cl)ccc2O)nc2ccccc21	3
Cc1ccc(N2C(=O)C3ON(c4ccccc4)C(c4cccnc4)C3C2=O)cc1 (configuration not stated)	0
O=C(CS(=O)(=O)c1ccc(C(F)(F)F)cc1[N+](=O)[O-])Nc1ccc(F)cc1F	0
O=C(COc1ccc(Cl)cc1)NC1CCSC1=O (configuration not stated)	0
CC1(C)CC(=O)C2=C(C1)c1c(ccc3ccccc13)NC2c1ccc(O)cc1 (configuration not stated)	0
COc1ccc(NC(=O)Nc2nnc(C3CC3)s2)cc1OC1CCCC1	6.5
